Out of some 320,000 compounds screened, about 1,900 (0.59%) were called active. This is one part of a sample in which actives are shown more often than they occur. Cut-off read from the data, not from the text of the source: active = inhibition mostly above about 10% (no sharp cut-off); inactive = mostly below about 6.7%.

The target in the experiment is Protein LANA1 (Human herpesvirus 8 type P (isolate GK18)) (UniProt Q9QR71). The experiment can be described thus: blockers of LANA interaction with H2A/H2B – biochemical, FP readout, HTS, primary screen (AID 2629). The conditions noted are these: cell-free LANA-H2A/H2B peptide, fluorescence polarization, stronger effect = higher value, concentration not given here.
Protein LANA1 (Human herpesvirus 8 type P (isolate GK18)), sequence (Q9QR71 whole entry, looked up): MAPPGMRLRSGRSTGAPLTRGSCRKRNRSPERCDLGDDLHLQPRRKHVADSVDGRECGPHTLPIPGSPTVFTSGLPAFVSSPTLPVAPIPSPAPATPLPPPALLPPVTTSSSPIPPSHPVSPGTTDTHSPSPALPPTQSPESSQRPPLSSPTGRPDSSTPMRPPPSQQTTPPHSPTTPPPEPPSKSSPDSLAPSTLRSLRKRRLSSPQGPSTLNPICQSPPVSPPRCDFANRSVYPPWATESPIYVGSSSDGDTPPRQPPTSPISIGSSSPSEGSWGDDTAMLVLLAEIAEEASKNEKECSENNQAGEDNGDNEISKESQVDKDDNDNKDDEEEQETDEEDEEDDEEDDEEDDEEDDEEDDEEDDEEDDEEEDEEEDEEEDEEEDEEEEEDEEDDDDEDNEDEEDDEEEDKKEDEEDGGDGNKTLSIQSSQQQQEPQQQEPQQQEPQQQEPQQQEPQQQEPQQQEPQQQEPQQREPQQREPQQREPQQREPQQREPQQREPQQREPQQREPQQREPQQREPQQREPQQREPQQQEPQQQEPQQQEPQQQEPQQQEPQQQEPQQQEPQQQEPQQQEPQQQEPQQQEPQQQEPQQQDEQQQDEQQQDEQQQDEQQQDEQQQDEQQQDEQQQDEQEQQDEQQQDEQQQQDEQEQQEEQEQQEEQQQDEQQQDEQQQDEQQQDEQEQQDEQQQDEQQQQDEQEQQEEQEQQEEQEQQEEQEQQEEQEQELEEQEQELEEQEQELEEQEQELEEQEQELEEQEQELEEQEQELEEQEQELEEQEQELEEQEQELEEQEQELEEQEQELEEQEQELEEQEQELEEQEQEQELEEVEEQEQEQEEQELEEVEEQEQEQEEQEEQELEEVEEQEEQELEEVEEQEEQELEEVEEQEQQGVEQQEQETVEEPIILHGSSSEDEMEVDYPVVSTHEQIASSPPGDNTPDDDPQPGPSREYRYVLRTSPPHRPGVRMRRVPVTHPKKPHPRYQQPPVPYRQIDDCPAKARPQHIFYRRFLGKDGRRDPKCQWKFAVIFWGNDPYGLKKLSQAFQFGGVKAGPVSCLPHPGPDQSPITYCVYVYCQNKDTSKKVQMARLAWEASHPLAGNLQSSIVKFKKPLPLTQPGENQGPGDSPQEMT
`CCc1ccc(OCC(=O)NCC(c2ccc(Cl)cc2)N2CCCCC2)cc1` (stereo not drawn): the inhibition was -1.04% (inactive). To `Cc1cc(Nc2ccccc2)nc(N)n1` belongs 85.1% (active); to `CCOC(=O)c1[nH]c2ccc(OC)cc2c1NC(=O)N1CCOCC1`, -1.57% (inactive).

Regarding `CCc1ccc2nc3sc(C(=O)Nc4nnc(CC)s4)c(N)c3cc2c1`, the inhibition was -1.19% (inactive). The value for `CCC(C)c1ccc(NC(=S)NCc2ccccn2)cc1` (stereo not drawn) was -1.48% (inactive); that for `COc1ccc(C(=O)NC(=S)N2CCCCC2c2cccnc2)cc1OC` (stereo not drawn) was -0.0544% (inactive); that for `COc1ccc(/C=C(/NC(=O)c2ccco2)C(=O)Nc2ccc(C(C)=O)cc2)cc1` was 3.73% (inactive). With `CCn1c(SCC(=O)NNC(=O)c2ccc(OC)cc2)nnc1C(C)C`, the inhibition is -0.104% (inactive). On to `CCn1c(SCC(=O)NC2CCCC2)nnc1-c1ccoc1C`, for which the inhibition was -2.52% (inactive). On to `O=C(CCc1ccccc1)NNC(=O)COc1ccc(Cl)cc1`, for which the inhibition was 77.8% (active). For `CC(=O)NC12CC3CC(C1)CC(C(=O)N1CCN(C(=O)c4ccco4)CC1)(C3)C2`, the inhibition was -0.808% (inactive).

For `Cc1onc(-c2ccccc2Cl)c1C(=O)N(Cc1ccc(N(C)C)cc1)C(C)C`, the inhibition was 12.7% (active). To `CNc1nccc(-c2ccc(Cl)cc2)c1C#N` belongs -1.28% (inactive); to `Cc1cc(Nc2cc(N3CCN(C)CC3)nc(Sc3ccc(NC(=O)C4CC4)cc3)n2)n[nH]1`, 1.71% (inactive).

Consider `CCSC1=NCCN1C(=O)c1ccc(S(=O)(=O)N(CC)CC)cc1`, for which the inhibition is 10.9% (inactive).

On to `Cc1cccc(NS(=O)(=O)c2ccc(C)c(C(=O)NCc3cccnc3)c2)c1`, for which the inhibition was -4.62% (inactive). To `CC(C)(C)C1CCC(OC(=O)CCC(=O)Nc2ccccc2)CC1` (stereo not drawn) belongs -3.13% (inactive); to `COc1ccc(S(=O)(=O)Nc2cccc3c2O[C@H](CN(C)S(=O)(=O)c2ccc(OC)cc2)[C@@H](C)CN([C@H](C)CO)C3=O)cc1`, -1.79% (inactive). To `COc1ccc(C)cc1S(=O)(=O)N(CC(=O)Nc1cccc([N+](=O)[O-])c1)c1ccc(C)cc1` belongs -2.08% (inactive).

As to `CCN(CCCCOC(=O)c1ccc(OC)c(OC)c1)C(C)Cc1ccc(OC)cc1` (stereo not drawn), the inhibition was 8.66% (active). `Cc1ccc(N(C(=O)Cc2cccs2)C2C=CS(=O)(=O)C2)cc1Cl` (stereo not drawn): the inhibition was 0.0691% (inactive).

Consider `CS(=O)(=O)N(Cc1ccccc1Cl)c1ccc(C(=O)NCc2cccnc2)cc1`, for which the inhibition was 3.45% (inactive).

In the case of `CCN(CC)CCCNC(=S)N(CCO)Cc1cc2cc3c(cc2[nH]c1=O)OCO3`, the inhibition was -0.647% (inactive). As to `N#CCCn1ncc2ccccc21`, the inhibition is 4.72% (inactive). The value for `CN(C)S(=O)(=O)c1ccc(NC(=O)COC(=O)c2n[nH]c3ccccc23)cc1` was 15.3% (active). To `O=C1CN(c2nc(-c3ccccc3)c3cc(Br)ccc3n2)c2ccccc2N1` belongs -7.77% (inactive).

For `COc1ccc2c(C)cc3nnnn3c2c1`, the inhibition was 6.55% (inactive). On to `CC(=O)Nc1ccc(Nc2cc(C)nc(Nc3ccc(NC(C)=O)cc3)n2)cc1`, for which the inhibition is -0.44% (inactive). To `Cc1onc(-c2ccccc2)c1C(=O)Nc1ccccc1C#N` belongs 1.04% (inactive). To `C/C(=N/OC(=O)c1ccc(Br)cc1)c1ccc(C)cc1` belongs 4.46% (inactive). In the case of `Cc1c(C(=O)NCCN(C)C)oc2ccc(S(=O)(=O)N3CCCC3)cc12`, the inhibition was 0.441% (inactive). To `Cc1ccc(NC(=O)COc2coc(CN3CCc4ccccc4C3)cc2=O)cc1Cl` belongs -6.2% (inactive); to `CCN(C(=O)COC(=O)c1ccccc1O)c1cccc2ccccc12`, 4.86% (inactive). To `CCN1CCN(C2CCCCC2NS(=O)(=O)c2ccc(Cl)cc2)CC1` (stereo not drawn) belongs 16.2% (active); to `Cc1cc(NC(=O)CN2C(=O)NC(CC(C)C)C2=O)no1` (stereo not drawn), -2.81% (inactive); to `O=C(c1cn2ccccc2n1)N1CCc2c([nH]c3ccccc23)C1c1ccccn1` (stereo not drawn), 2.75% (inactive). On to `O=C(CCn1nnc2ccccc2c1=O)N[C@@H](Cc1c[nH]c2ccccc12)C(=O)O`, for which the inhibition was -3.09% (inactive). The value for `COC(=O)C1=C(C)NC2=C(C(=O)c3ccccc32)C1c1ccc(-c2ccc(C(=O)O)cc2)o1` (stereo not drawn) was 3.17% (inactive). For `O=C(Nc1ccc(-c2cscn2)cc1)C1CCCN(Cc2ccc(CO)o2)C1` (stereo not drawn), the inhibition is 21.8% (active).

`CCOc1cc(C2C(C(=O)c3ccco3)=C(O)C(=O)N2Cc2ccccc2)ccc1O` (stereo not drawn): the inhibition is 2.24% (inactive).

Regarding `CCCCNc1nc2c(c(=O)[nH]c(=O)n2C)n1CCOc1ccccc1`, the inhibition is -0.364% (inactive). To `O=C(COc1nc2ccccc2nc1N1CCOCC1)NCC(F)(F)F` belongs 0.0185% (inactive); to `C=CCN(C(=O)Cn1ncc2c1-c1cc(C)ccc1OC2)c1ccccc1`, -5.38% (inactive); to `COC(=O)c1ccc(CSc2nncn2C)cc1`, 5.16% (inactive). The value for `CC(C)C(=O)Nc1ccc2c3c(cccc13)CC2` was 22.9% (active); that for `CCC1=C(OC(=O)N(CC)CC)N2C(=O)OC(=NCCc3c[nH]c4ccccc34)[C@]2(C)[C@H]2C1=CC[C@H]1C(=O)N(CC)C(=O)[C@H]12` was 1.67% (inactive); that for `Cc1nc(NC(CC(C)C)C(=O)O)c2nc(C)oc2n1` (stereo not drawn) was 11.3% (active).

`COC(=O)CSc1nc2ccccc2c(=O)n1Cc1ccccc1`: the inhibition is 2.39% (inactive). Consider `O=C(Nc1cccc(-c2cscn2)c1)C1CCN(Cc2ccsc2)CC1`, for which the inhibition is 4.95% (inactive).

In the case of `CC(C)Cn1c(N)c(C(=O)COC(=O)CN2C(=O)C3CC=CCC3C2=O)c(=O)n(C)c1=O` (stereo not drawn), the inhibition was -0.106% (inactive). The value for `COc1ccc(NC(=O)Nc2ccc3c(c2)C(=O)N([C@H](C)CO)C[C@H](C)[C@@H](CN(C)C(=O)Nc2ccc4c(c2)OCO4)O3)cc1` was 1.05% (inactive); that for `CC(C)CC(=O)Nc1cc(C(F)(F)F)ccc1N1CCOCC1` was 3.7% (inactive); that for `CN1C(=O)c2cccc3c(N)ccc(c23)C1=O` was 25.3% (active).

Turning to `O=C(Nc1ccc(Br)cc1)C1CCC(=O)N1Cc1ccccc1Cl` (stereo not drawn), the inhibition was 1.59% (inactive).

As to `CC1=NN(C(=O)c2ccc(Br)cc2)C(O)(c2ccccc2)C1` (stereo not drawn), the inhibition was 15.6% (active).

Regarding `CCN(CC)CCN(C(=O)c1cccc([N+](=O)[O-])c1)c1nc2ccc(OC)cc2s1`, the inhibition was 10.8% (active). The value for `O=C(Cc1ccc(-c2ccccc2)cc1)NC(c1ccccc1)c1ccccc1` was 3.99% (inactive); that for `CSCC(NS(=O)(=O)c1ccc(C)cc1)C(=O)O` (stereo not drawn) was 4.08% (inactive). Consider `CCNC(=S)N(CCN(CC)CC)Cc1cc2cc3c(cc2[nH]c1=O)OCCO3`, for which the inhibition is -5.92% (inactive). To `O=C(CSc1nc2ccccc2c(=O)n1-c1ccccc1F)N1CCOCC1` belongs -5.04% (inactive). The value for `Cn1c(=O)c2c(nc(NCCNC(=O)c3ccco3)n2Cc2ccccc2F)n(C)c1=O` was 0.914% (inactive); that for `CCC(=O)N(C)C(c1ccccc1Cl)c1nnnn1-c1c(C)cccc1C` (stereo not drawn) was -0.0342% (inactive); that for `CN(C)C(=O)c1nc2ccc(Cl)cn2c1CNCc1cccc(OC(F)(F)F)c1` was 1.63% (inactive). Take `Cc1cccn2c(=O)c(/C=C(\C#N)C(N)=O)c(N3CCCCCC3)nc12`: the inhibition is 6.27% (inactive).

For `O=S(=O)(NC1CCCCC1N1CCCCC1)c1ccc(Cl)cc1` (stereo not drawn), the inhibition was 9.78% (inactive). With `CC(CC(=O)N1CCN(S(=O)(=O)c2ccccc2)CC1)n1cncn1` (stereo not drawn), the inhibition is 0.88% (inactive). In the case of `CCOC(=O)c1ccc(COC(=O)CCc2nc(-c3ccccc3)c(-c3ccccc3)o2)cc1`, the inhibition was -6.88% (inactive). For `Cc1onc(-c2ccccc2Cl)c1C(=O)NCCn1ccc2ccccc21`, the inhibition is -5.8% (inactive).

As to `Cc1cc(C)n(CCNC(=O)CC2C(=O)NCCN2Cc2ccc(C)o2)n1` (stereo not drawn), the inhibition is 4.74% (inactive). Turning to `Cc1ccc(C(=O)COC(=O)c2cccc(N3C(=O)c4c(C)nc5ccccc5c4C3=O)c2)cc1C`, the inhibition was 14.6% (active). As for `Cn1c(CCc2ccccc2)nnc1SCC(N)=O`, the inhibition is -7.18% (inactive). To `CC(C)(C)C(=O)c1cnc(Nc2ccccc2)s1` belongs 54.4% (active); to `COc1ccc(N2CCN(C(=O)CCNC(=O)c3ccc(Br)cc3)CC2)cc1`, -8.47% (inactive); to `O=c1[nH]n2c(=O)c3c([nH]c2c1N=Nc1ccccc1)CCC3`, -4.38% (inactive).

For the compound `O=C(Cc1ccccc1Cl)N1CCOCC1`, the inhibition was -0.189% (inactive). For `Cc1cccc(C)c1NC(=O)C1(N(C(=O)c2ccccn2)c2ccc(O)cc2)CCCCC1`, the inhibition was -0.134% (inactive).

On to `Cc1ccnc(NC(=O)c2ccc(Cl)c([N+](=O)[O-])c2)c1`, for which the inhibition is 21.7% (active). To `Cc1cccc(C2c3[nH]c4ccccc4c3CCN2C(=O)c2cc(-c3cccn3C)n[nH]2)n1` (stereo not drawn) belongs 1.43% (inactive); to `COC(=O)[C@H](C(C)C)n1c(C)c(C(C)=O)c(C(C)=O)c1C`, -3.34% (inactive); to `CC(=O)COc1ccc2c(-c3ccccc3)cc(=O)oc2c1`, 4.47% (inactive).

For the compound `OC1CSc2nc3ccccc3n2C1` (stereo not drawn), the inhibition is 0.181% (inactive). As to `N#CC1=C(SCc2ccc(C#N)cc2)N=C(N)C(c2nc(-c3ccccc3)cs2)C12CCCCC2` (stereo not drawn), the inhibition was 5.1% (inactive). To `COc1ccc(NC(=O)CCCC(=O)c2ccccc2)cc1` belongs 2.03% (inactive). To `O=C(Nc1ccccc1C(=O)N1CCCCC1)c1ccco1` belongs 20.4% (active). In the case of `S=c1[nH]nc(Nc2ccccc2)s1`, the inhibition was 6.41% (inactive). To `COc1cccc(N(C(=O)c2ccn[nH]2)C2(C(=O)Nc3c(C)cccc3C)CCCCC2)c1` belongs 83.6% (active); to `CC(C)Oc1ccc(Oc2ccc(C(F)(F)F)cn2)cc1`, 0.437% (inactive); to `Cn1c(=O)c(=O)n(C)c2cc(S(=O)(=O)NCCN3CCN(c4ccccc4F)CC3)ccc21`, 2.45% (inactive). On to `CCc1cccc(NC(=O)CCCN2C(=O)C(c3ccccc3)Oc3cccnc32)c1` (stereo not drawn), for which the inhibition was 3.46% (inactive). To `Cc1ccc2cc(CCNC(=O)c3ccc4c(c3)OCO4)c(=O)[nH]c2c1` belongs -1.83% (inactive); to `CCCCSc1[nH]c(=O)c(C(=O)OCC)cc1C#N`, 3.53% (inactive). As for `CSCCC(NS(=O)(=O)c1ccc(C)cc1)C(=O)N1CCCC1` (stereo not drawn), the inhibition was 10.1% (active). To `CN(CC(=O)Nc1ccc(F)c(F)c1F)C(=O)Cn1cnc2c1c(=O)n(C)c(=O)n2C` belongs 1.35% (inactive).

The inhibition is the relative decrease from the control value, in per cent.
